Results reported in PubChem BioAssay (EPA / NIEHS).
Inconclusive results are not listed. Where a structure was tested more than once in an assay, its records may differ in their call. Active and inactive are the calls of the source. The calls were made as follows, unless noted: active = hit-call score of the fitted dose curve at least 0.9, where 1 is the maximum; inconclusive = response in the unintended direction; inactive = score below 0.9.

Assays:
[1] = system: guinea pig Dopamine Transporter (DAT), gene 100714898; assay: NVS_TR_gDAT: NovaScreen (NVS) Transporter Assay for guinea pig Dopamine Transporter (DAT) (AID 2283369);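 also: active compounds lower bound radioligand signal relative to DMSO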
In short: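 Guinea pig striatal membranes, cell-free radioligand binding with filter-based scintillation counting, read 2 h after dosing. Loss of signal versus DMSO baseline; single-concentration primary (25 uM) then concentration-response up to 50 uM.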

[2] = target: Peroxisome proliferator-activated receptor gamma (Homo sapiens) (UniProt P37231); assay: NVS_NR_hPPARg: NovaScreen (NVS) Nuclear Receptor Binding Assay for human Peroxisome Proliferator-activated Receptor gamma (PPARg) (AID 2283370)
Peroxisome proliferator-activated receptor gamma (Homo sapiens), sequence (P37231 whole entry, looked up, the tested form may be a part): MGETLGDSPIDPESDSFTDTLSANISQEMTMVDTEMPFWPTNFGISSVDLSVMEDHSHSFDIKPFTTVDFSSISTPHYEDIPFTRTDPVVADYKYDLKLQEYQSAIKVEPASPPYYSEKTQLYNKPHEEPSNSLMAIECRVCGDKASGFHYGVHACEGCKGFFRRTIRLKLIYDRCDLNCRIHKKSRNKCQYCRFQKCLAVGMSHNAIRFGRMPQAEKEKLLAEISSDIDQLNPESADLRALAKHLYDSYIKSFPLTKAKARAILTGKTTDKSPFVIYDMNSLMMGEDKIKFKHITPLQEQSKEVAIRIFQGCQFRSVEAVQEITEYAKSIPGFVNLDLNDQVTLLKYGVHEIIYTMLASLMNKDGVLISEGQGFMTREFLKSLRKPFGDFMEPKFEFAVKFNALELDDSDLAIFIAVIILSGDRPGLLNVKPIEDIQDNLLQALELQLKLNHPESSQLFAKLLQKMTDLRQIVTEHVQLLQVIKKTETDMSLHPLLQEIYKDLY
In short: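 Cell-free fluorescence polarization binding to human PPARg protein, read 2 h after dosing. Primary screen in duplicate at 25 uM, actives followed in concentration series; loss of signal relative to DMSO scored.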

[3] = target: mouse Estrogen Receptor alpha (Era), Esr1 (gene 13982) (UniProt P19785); assay: NVS_NR_mERa: NovaScreen (NVS) Nuclear Receptor Binding Assay for mouse Estrogen Receptor alpha (Era) (AID 2283378);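 also: hit means loss of bound radioligand signal relative to DMSO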
mouse Estrogen Receptor alpha (Era), Esr1 (gene 13982), sequence (P19785 whole entry, looked up): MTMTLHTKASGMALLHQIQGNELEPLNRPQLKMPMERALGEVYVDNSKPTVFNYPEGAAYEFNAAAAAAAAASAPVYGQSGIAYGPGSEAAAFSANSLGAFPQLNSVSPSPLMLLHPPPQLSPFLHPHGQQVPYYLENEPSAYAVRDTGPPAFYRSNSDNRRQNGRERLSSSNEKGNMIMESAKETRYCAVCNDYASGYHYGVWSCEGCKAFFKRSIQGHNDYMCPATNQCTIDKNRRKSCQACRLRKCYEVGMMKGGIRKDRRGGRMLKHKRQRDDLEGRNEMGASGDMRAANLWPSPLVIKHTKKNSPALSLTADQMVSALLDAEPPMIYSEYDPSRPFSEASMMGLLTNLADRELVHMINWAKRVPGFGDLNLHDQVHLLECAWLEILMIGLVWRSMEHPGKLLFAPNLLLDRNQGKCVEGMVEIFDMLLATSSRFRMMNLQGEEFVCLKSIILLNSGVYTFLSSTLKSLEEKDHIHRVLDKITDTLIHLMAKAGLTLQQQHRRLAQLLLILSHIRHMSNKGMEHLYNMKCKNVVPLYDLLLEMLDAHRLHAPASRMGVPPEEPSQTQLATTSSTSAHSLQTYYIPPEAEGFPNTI
In short: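 Cell-free radioligand competitive displacement binding, read by filter-based scintillation counting 18 h after dosing. Primary screen run in duplicate at 25 uM, actives retested in concentration series; loss of signal versus DMSO.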

[4] = target: Estrogen receptor beta (Homo sapiens) (UniProt Q92731); assay: OT_ER_ERbERb_1440: Odyssey Thera (OT) 24-hour HEK293T Protein-Complementation Assay for Estrogen Receptor-beta/-beta Homodimer (AID 2283380);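 also: fluorescence gain from ER beta LBD homodimer complementation read by laser scanning cytometry; scored as signal increase over DMSO baseline for both agonists and antagonists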
Estrogen receptor beta (Homo sapiens), sequence (Q92731 whole entry, looked up, the tested form may be a part): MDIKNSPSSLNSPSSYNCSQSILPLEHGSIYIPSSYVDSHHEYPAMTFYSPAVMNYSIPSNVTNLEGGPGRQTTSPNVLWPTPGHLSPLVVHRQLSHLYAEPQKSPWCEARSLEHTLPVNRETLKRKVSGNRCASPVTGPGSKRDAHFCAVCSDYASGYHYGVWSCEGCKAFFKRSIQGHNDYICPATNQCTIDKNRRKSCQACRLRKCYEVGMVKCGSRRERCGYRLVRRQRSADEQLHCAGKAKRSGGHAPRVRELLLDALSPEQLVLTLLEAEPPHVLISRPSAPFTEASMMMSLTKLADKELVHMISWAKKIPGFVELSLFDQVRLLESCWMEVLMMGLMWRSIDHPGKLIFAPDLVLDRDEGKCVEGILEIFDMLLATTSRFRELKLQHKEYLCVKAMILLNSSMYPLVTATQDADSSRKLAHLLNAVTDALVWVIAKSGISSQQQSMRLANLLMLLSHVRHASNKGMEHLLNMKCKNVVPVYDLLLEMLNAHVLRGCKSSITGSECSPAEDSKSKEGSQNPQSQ
In short: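 HEK293T cells stably expressing human ER-beta LBD (aa 310-547) PCA homodimer pair, dosed 24 h; formaldehyde-fixed, Draq5-stained. Readout: increase in nuclear (agonist) or nuclear plus cytoplasmic (antagonist) fluorescence intensity versus DMSO, gain-of-signal fitting.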

[5] = target: Estrogen receptor (Homo sapiens) (UniProt P03372); assay: OT_ERa_GFPERaERE_0480: Odyssey Thera (OT) 8-hour HeLa Transcription Induction Assay for Estrogen Receptor (AID 2283381; active = hit-call score of the fitted dose curve at least 0.9, where 1 is the maximum; inactive = score below 0.9)
Estrogen receptor (Homo sapiens), sequence (P03372 whole entry, looked up): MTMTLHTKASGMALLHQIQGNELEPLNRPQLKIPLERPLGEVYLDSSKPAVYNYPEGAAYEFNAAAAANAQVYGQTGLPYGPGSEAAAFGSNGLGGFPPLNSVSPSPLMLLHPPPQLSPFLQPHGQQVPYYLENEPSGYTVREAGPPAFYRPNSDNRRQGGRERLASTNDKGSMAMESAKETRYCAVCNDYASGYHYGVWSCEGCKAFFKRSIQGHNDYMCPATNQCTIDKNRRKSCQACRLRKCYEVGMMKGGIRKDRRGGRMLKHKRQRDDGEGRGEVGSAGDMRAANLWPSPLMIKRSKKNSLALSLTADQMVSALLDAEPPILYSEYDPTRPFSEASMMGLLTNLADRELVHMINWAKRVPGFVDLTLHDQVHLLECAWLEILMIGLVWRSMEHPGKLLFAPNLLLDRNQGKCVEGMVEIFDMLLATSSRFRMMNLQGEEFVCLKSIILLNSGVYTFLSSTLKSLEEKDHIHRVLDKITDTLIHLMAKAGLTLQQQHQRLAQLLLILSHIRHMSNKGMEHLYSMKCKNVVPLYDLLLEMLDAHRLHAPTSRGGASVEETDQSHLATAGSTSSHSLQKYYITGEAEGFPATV
In short: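 Fluorescence microscopy with high-content image analysis measures ERE-driven GFP induction in HeLa cells at 8 h post-dose. Increases fitted against DMSO baseline.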

[6] = target: Estrogen receptor (Homo sapiens) (UniProt P03372); assay: OT_ERa_GFPERaERE_0120: Odyssey Thera (OT) 2-hour HeLa Transcription Induction Assay for Estrogen Receptor (AID 2283382)
In short: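 Fluorescence-microscopy images of the GFP-ERα/ERE reporter, scored by high-content image algorithms, give the readout. HeLa exposure lasted 2 h, and only signal increase over DMSO was fitted.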

[7] = target: Peroxisome proliferator-activated receptor gamma (Homo sapiens) (UniProt P37231); assay: OT_PPARg_PPARgSRC1_0480: Odyssey Thera (OT) 8-hour Protein-Complementation Assay for Peroxisome Proliferator-activated Receptor Gamma / SRC-1 Co-activator (AID 2283387)
In short: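 Read-out: 488 nm N/C fluorescence ratio from complemented Venus YFP fragments, ≥350 cells per image, gain-of-signal fitted against DMSO baseline. Fusions of PPARg/SRC-1 with IFP1/IFP2 expressed transiently in HEK293T; compounds applied 8 h.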

[8] = target: Peroxisome proliferator-activated receptor gamma (Homo sapiens) (UniProt P37231); assay: OT_PPARg_PPARgSRC1_1440: Odyssey Thera (OT) 24-hour Protein-Complementation Assay for Peroxisome Proliferator-activated Receptor Gamma/ SRC-1 Co-activator (AID 2283388)
In short: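 HEK293T transiently transfected with PPARg/SRC-1 split-Venus YFP fusions 48 h before dosing, then treated 24 h at 37C. Fixed cells imaged; nuclear/cytoplasmic 488 nm fluorescence ratio, gain of signal versus DMSO.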

[9] = target: Retinoic acid receptor RXR-alpha (Homo sapiens) (UniProt P19793); assay: OT_NURR1_NURR1RXRa_0480: Odyssey Thera (OT) 8-hour HEK293T Protein Complementation Assay for Nurr1/retinoid X receptor (RXR) (AID 2283385)
Retinoic acid receptor RXR-alpha (Homo sapiens), sequence (P19793 whole entry, looked up, the tested form may be a part): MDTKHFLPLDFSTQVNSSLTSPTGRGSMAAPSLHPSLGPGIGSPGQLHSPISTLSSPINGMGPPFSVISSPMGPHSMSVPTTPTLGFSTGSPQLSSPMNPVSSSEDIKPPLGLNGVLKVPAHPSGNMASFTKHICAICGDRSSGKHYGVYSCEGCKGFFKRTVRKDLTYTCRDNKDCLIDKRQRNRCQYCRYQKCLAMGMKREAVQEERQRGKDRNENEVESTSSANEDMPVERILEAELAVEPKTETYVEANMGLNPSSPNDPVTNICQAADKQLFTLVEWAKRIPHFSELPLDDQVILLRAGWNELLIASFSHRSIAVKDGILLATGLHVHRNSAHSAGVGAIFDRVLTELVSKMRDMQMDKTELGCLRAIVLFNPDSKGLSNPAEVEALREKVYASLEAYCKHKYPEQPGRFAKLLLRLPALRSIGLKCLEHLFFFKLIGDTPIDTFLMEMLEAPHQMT
In short: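 Interaction of Nurr1 with RXRα read as reconstituted reporter fluorescence in a HEK293T fragment-complementation system, 8 h post-treatment; increase over DMSO baseline analysed.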

[10] = target: Retinoic acid receptor RXR-alpha (Homo sapiens) (UniProt P19793); assay: OT_NURR1_NURR1RXRa_1440: Odyssey Thera (OT) 24-hour HEK293T Protein Complementation Assay for Nurr1/retinoid X receptor (RXR) (AID 2283386)
In short: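 Gain in fluorescence, fitted relative to DMSO, reflects Nurr1–RXRα association in HEK293T cells after 24 h dosing. Bait and prey are each linked to a reporter-protein fragment that reassembles on interaction.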

[11] = target: human Dopamine Transporter (DAT), SLC6A3 (gene 6531) (UniProt Q01959); assay: NVS_TR_hDAT: NovaScreen (NVS) Transporter Assay for human Dopamine Transporter (DAT) (AID 2283374);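 also: activity means loss of bound radioligand signal relative to DMSO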
human Dopamine Transporter (DAT), SLC6A3 (gene 6531), sequence (Q01959 whole entry, looked up): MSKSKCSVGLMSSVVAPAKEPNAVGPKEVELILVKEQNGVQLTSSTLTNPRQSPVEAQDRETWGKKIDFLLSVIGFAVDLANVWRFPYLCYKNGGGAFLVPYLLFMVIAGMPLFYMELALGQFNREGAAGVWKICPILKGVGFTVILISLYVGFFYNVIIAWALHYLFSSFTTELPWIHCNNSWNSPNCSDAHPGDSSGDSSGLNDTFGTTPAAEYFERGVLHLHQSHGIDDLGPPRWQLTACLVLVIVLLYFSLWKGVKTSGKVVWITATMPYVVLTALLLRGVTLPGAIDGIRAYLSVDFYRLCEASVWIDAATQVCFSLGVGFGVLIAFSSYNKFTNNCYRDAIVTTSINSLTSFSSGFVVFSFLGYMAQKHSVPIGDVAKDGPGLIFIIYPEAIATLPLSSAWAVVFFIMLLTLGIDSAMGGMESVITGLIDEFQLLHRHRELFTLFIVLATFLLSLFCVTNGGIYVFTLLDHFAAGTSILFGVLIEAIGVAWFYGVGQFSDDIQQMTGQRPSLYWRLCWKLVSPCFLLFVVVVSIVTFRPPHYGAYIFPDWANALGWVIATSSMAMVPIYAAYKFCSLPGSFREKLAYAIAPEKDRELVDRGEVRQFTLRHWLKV
In short: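 Extracted human SLC6A3 protein incubated 1 h with radioligand and test chemical; bound fraction separated on filters and counted. Single 25 uM duplicate screen preceded concentration-response follow-up; positive and negative controls on every plate.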

[12] = target: human Norepinephrine Transporter (NET), SLC6A2 (gene 6530) (UniProt P23975); assay: NVS_TR_hNET: NovaScreen (NVS) Transporter Assay for human Norepinephrine Transporter (NET) (AID 2283377);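 also: cell-free membrane protein extracted from CHO cells expressing human NET; displacement of radioligand from human NET seen as loss of scintillation signal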
human Norepinephrine Transporter (NET), SLC6A2 (gene 6530), sequence (P23975 whole entry, looked up): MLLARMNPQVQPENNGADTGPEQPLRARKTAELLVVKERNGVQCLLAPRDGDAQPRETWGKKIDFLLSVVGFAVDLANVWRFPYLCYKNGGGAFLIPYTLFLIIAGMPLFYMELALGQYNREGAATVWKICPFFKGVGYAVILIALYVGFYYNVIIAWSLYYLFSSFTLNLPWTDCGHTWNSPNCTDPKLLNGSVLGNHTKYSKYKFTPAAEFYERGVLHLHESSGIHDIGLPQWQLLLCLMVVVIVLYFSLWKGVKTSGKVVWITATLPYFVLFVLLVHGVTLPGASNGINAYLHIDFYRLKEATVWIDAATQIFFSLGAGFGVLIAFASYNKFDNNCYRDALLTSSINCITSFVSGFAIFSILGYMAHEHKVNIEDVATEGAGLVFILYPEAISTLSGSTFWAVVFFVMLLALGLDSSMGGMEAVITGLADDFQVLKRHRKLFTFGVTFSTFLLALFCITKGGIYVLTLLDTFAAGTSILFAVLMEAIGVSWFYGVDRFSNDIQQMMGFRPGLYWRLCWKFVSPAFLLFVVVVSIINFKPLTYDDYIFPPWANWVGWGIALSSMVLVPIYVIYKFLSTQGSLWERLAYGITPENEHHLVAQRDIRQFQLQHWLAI
In short: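 In this cell-free binding screen, chemicals at 25 uM (duplicate) compete with a radioligand for CHO-derived human NET over 1 hour, with filter-based radiodetection.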

[13] = CEETOX_H295R_11DCORT: CeeTox H295R High-throughput Steroidogenesis Assay for 11-Deoxycortisol (11DCORT) (AID 2283432; active = hit-call score of the fitted dose curve at least 0.9, where 1 is the maximum; inactive = score below 0.9;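 as to AC50: 11-deoxycortisol secreted into the medium measured by LC-MS/MS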); conditions: actives raise or lower the signal
In short: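 H295R cells; 10 uM forskolin prestim 48 h; compound in 0.1% DMSO 48 h; media extracted with MTBE; 11-deoxycortisol by LC-MS/MS, 7-point standard curve; gain/loss vs DMSO baseline; viability by MTT in same wells.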

[14] = CEETOX_H295R_OHPREG: CeeTox H295R High-throughput Steroidogenesis Assay for OH-Pregnenolone (OHPREG) (AID 2283434; active = hit-call score of the fitted dose curve at least 0.9, where 1 is the maximum; inactive = score below 0.9); conditions: actives raise or lower the signal
In short: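 Readout: HPLC-MS/MS of 17alpha-hydroxypregnenolone in medium after 48 h chemical exposure of H295R cells pretreated with forskolin. Values fitted bidirectionally relative to DMSO; chemicals reducing viability to 20–70% were retested after 10-fold dilution.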

[15] = CEETOX_H295R_OHPROG: CeeTox H295R High-throughput Steroidogenesis Assay for OH-Progesterone (OHPROG) (AID 2283435; active = hit-call score of the fitted dose curve at least 0.9, where 1 is the maximum; inactive = score below 0.9;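 as to AC50: 17alpha-hydroxyprogesterone secreted into medium measured by HPLC-MS/MS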); conditions: actives raise or lower the signal
In short: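 Medium steroid levels read by LC-MS/MS after 48 h chemical treatment (0.1% DMSO) of human adrenal H295R cells that had been forskolin-primed (10 uM, 48 h). Gain or loss fitted against DMSO; MTT cytotoxicity checked per well.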

[16] = target: Bile acid receptor (Homo sapiens) (UniProt Q96RI1); assay: OT_FXR_FXRSRC1_0480: Odyssey Thera (OT) 8-hour HEK293T Protein-Complementation Assay for Farnesoid X receptor/SRC-1 Co-activator (AID 2283383)
Bile acid receptor (Homo sapiens), sequence (Q96RI1 whole entry, looked up): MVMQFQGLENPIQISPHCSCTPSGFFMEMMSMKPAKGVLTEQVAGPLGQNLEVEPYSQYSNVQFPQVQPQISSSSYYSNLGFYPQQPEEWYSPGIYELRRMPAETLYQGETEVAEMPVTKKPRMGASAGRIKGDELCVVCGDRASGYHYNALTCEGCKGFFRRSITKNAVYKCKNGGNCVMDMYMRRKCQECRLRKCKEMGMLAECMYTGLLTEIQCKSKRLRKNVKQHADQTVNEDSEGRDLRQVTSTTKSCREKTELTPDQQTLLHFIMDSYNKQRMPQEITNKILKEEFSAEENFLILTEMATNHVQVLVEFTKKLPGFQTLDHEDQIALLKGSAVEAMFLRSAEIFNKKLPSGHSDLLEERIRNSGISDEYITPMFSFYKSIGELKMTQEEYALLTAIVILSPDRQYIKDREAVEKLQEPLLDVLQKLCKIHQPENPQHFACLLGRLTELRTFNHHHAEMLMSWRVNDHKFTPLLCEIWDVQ
In short: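 Binding of FXR to coactivator SRC-1 was read as fluorescence from a reconstituted split reporter in HEK293T cells, 8 h after chemical addition. Only increases in signal versus DMSO were fit.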

## [Cl][Dy]([Cl])[Cl]
[1]
  AC50: 17.4 µM (active)

## CC(C)(C)c1ccc(S)cc1
[2]
  outcome: inactive
[3]
  AC50: 10.6 µM (active)
[4]
  outcome: inactive
[5]
  outcome: inactive
[6]
  outcome: inactive
[7]
  outcome: inactive
[8]
  outcome: inactive

## C1CCCNCC1
[2]
  outcome: inactive
[4]
  outcome: inactive
[5]
  outcome: inactive
[6]
  outcome: inactive
[9]
  outcome: inactive
[10]
  outcome: inactive
[7]
  outcome: inactive
[8]
  outcome: inactive

## O=C(O)c1ccccc1O
[2]
  outcome: inactive
[5]
  outcome: inactive
[6]
  outcome: inactive
[9]
  outcome: inactive
[10]
  outcome: inactive
[7]
  outcome: inactive
[8]
  outcome: inactive

## CC(C)(O)CCc1ccccc1
[1]
  AC50: 25 µM (active)
[11]
  outcome: inactive

## CC(C)CCCC(C)(C)O
[2]
  outcome: inactive
[4]
  outcome: inactive
[5]
  outcome: inactive
[6]
  outcome: inactive
[9]
  outcome: inactive
[10]
  outcome: inactive
[7]
  outcome: inactive
[8]
  outcome: inactive

## C=C(C)C(=O)OCCC(C)OC(=O)C(=C)C (stereo not given)
[2]
  AC50: 20.1 µM (active)
[5]
  outcome: inactive
[6]
  outcome: inactive
[9]
  outcome: inactive
[10]
  outcome: inactive
[7]
  outcome: inactive
[8]
  outcome: inactive

## CC/C(=C(\c1ccccc1)c1ccc(OCCN(C)C)cc1)c1ccccc1
[1]
  AC50: 3.1 µM (active)
[2]
  outcome: inactive
[11]
  AC50: 6.98 µM (active)
[12]
  AC50: 3.85 µM (active)
[9]
  AC50: 11.5 µM (active)
[7]
  outcome: inactive
[8]
  outcome: inactive
[13]
  AC50: 0.136 µM (active)
  outcome: inactive
[14]
  AC50: 0.311 µM (active)
  outcome: inactive
[15]
  AC50: 0.161 µM (active)
  outcome: inactive

## CCCCCC1CCC(=O)O1 (stereo not given)
[2]
  outcome: inactive
[4]
  outcome: inactive
[5]
  outcome: inactive
[6]
  outcome: inactive
[16]
  outcome: inactive
[9]
  outcome: inactive
[7]
  outcome: inactive
[8]
  outcome: inactive

## CC(=O)Oc1c(C)c(C)c2c(c1C)CC[C@@](C)(CCC[C@H](C)CCC[C@H](C)CCCC(C)C)O2
[2]
  outcome: inactive
[5]
  outcome: inactive
[6]
  outcome: inactive
[7]
  outcome: inactive
[8]
  outcome: inactive

## CCCO[Si](OCCC)(OCCC)OCCC
[2]
  outcome: inactive
[4]
  outcome: inactive
[5]
  outcome: inactive
[6]
  outcome: inactive
[7]
  outcome: inactive
[8]
  outcome: inactive

## C[C@]12CC[C@@H]3c4ccc(O)cc4CC[C@H]3[C@@H]1CC[C@@H]2O
[1]
  AC50: 1.74 µM (active)
[2]
  outcome: inactive
[11]
  AC50: 0.17 µM (active)
[9]
  outcome: inactive
[7]
  outcome: inactive
[8]
  outcome: inactive
[13]
  AC50: 4.37 µM (active)
[14]
  AC50: 1.57 µM (active)
[15]
  outcome: inactive

## CCCCCCCCCCO[C@@H]1O[C@H](CO)[C@@H](O)[C@H](O)[C@H]1O
[2]
  outcome: inactive
[4]
  outcome: inactive
[5]
  outcome: inactive
[6]
  outcome: inactive
[9]
  outcome: inactive
[8]
  outcome: inactive

## CCCCCCOc1ccc(O)cc1
[2]
  outcome: inactive
[3]
  AC50: 0.174 µM (active)
[4]
  AC50: 12 µM (active)
[5]
  AC50: 88.9 µM (active)
[6]
  AC50: 69.5 µM (active)
[9]
  outcome: inactive
[7]
  outcome: inactive
[8]
  outcome: inactive
